Laboratory results published in PubChem BioAssay (NCATS).
Where “and” joins values, the source holds several entries; their conditions need not be identical. Equal entries are not always repeated. Inconclusive results are not listed. A call without a number means that no potency is given here. Where a structure was tested more than once in an assay, its records may differ in their call. Calls of active or inactive are those of the source. Calls follow the shape of the dose curve; as a rule, active = well fitted curve in the direction sought with a large enough effect; inconclusive = small, poorly fitted or top-dose-only effect, or another doubt; inactive = no such curve, though single readings can be large; an effect the other way counts as inactive or inconclusive.

Legend:
[1] = target: Glutathione peroxidase 1 (Homo sapiens) (UniProt P07203); experiment: Primary qHTS Assay for Inhibitors of Recombinant Selenoprotein Glutathione Peroxidase 1 (GPX1) (AID 1845191); also: nearly all actives have a fitted effect of over 65% in size; also: potency is read from the fitted curve at half-maximal effect
Glutathione peroxidase 1 (Homo sapiens), sequence (P07203 whole entry, looked up): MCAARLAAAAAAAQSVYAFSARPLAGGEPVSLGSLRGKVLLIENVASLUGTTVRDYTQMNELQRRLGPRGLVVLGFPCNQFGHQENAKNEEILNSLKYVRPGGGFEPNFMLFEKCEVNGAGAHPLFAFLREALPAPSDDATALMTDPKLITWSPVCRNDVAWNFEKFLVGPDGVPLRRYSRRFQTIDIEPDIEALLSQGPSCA
Procedure, shortened: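 GR-coupled readout: NADPH consumption tracked by fluorescence, ex 340/em 450 nm, at t=0 and after 15 min at RT. Final mix 10 nM GPX1, 1 mM GSH, 0.5 mM CHP, 0.5 mM NADPH, 100 nM GR, 0.01% BSA, following 30 min enzyme–compound preincubation.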

[2] = target: Phospholipid hydroperoxide glutathione peroxidase GPX4 (Homo sapiens) (UniProt P36969); experiment: Primary qHTS Assay for Inhibitors of Recombinant Selenoprotein Glutathione Peroxidase 4 (GPX4) (AID 1845192); also: nearly all actives have a fitted effect of over 65% in size; also: potency is read from the fitted curve at half-maximal effect; as to activity change, negative = inhibition: series mostly up to about 50 µM
Phospholipid hydroperoxide glutathione peroxidase GPX4 (Homo sapiens), sequence (P36969 whole entry, looked up): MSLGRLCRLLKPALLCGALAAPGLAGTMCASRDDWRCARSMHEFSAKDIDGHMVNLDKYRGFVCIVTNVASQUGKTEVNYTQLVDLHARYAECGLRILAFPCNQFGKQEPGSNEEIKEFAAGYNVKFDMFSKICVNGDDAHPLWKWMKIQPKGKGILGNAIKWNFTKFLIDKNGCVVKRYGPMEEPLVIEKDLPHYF
Procedure, shortened: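 Steps: GPX4 plus compound, 30 min RT; add GR/GSH/NADPH master mix; start with cumene hydroperoxide; read 340/450 nm fluorescence at 0 and 15 min. Finals were 200 nM GPX4, 1 mM GSH, 0.5 mM CHP, 0.5 mM NADPH, 100 nM GR.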

[3] = target: Luciferin 4-monooxygenase (Photinus pyralis) (UniProt P08659); experiment: Primary firefly luciferase (FLuc) qHTS assay for identification of artifact compounds. (AID 1845220); also: nearly all actives have a fitted effect of over 60% in size; as to activity change, negative = inhibition: series mostly up to about 54 µM
Procedure, shortened: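 D-luciferin and ATP (10 uM each, final) in Tris acetate buffer pH 7.6 were incubated with compounds for 15 min at room temperature. The reaction was started with 10 nM Photinus pyralis luciferase and luminescence read after 5 min. Percent inhibition was fitted to a 4-parameter Hill equation.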

[4] = Primary fluorescence-based thiol-reactive (MSTI) qHTS assay for identification of artifact compounds. (AID 1845221); also: nearly all actives have a fitted effect of over 65% in size; also: potency is read from the fitted curve at half-maximal effect
Procedure, shortened: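 MSTI probe at 4 uM final in 2% DMSO/PBS pH 7.4; compounds, 1 h at room temperature in dark. Fluorescence Ex/Em 525/598 nm, normalised to Acetyl-MSTI and MSTI, fitted to 4-parameter Hill.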

Row | SMILES | Potency [1] | Potency [2] | Potency [3] | Potency [4] | activity change, negative = inhibition [2]
1 | Cc1nc2ccc(CN(C)c3ccc(C(=O)N[C@@H](CCC(=O)O)C(=O)O)s3)cc2c(=O)[nH]1 | 25.5 µM (active) and inactive and 22.7 µM (active) | inactive | – | – | –
2 | CNC(=O)c1ccccc1Nc1nc(Nc2ccc(N3CCOCC3)cc2OC)ncc1Cl | inactive | inactive | inactive | 1890 nM (active) | –
3 | CNC(=O)c1cc(Oc2ccc(NC(=O)Nc3cc(C(C)(C)C)nn3-c3ccc4ncccc4c3)c(F)c2)ccn1 | inactive | inactive | inactive | inactive | –
4 | Fc1cc(-c2cccc3ncc(-c4cnn(C5CCNCC5)c4)nc23)cc(F)c1CN1CCOCC1 | inactive | inactive | inactive | inactive | –
5 | Cc1ccc(CN2CCNCC2)cc1NC(=O)CNc1ccc(F)c(F)c1 | inactive | inactive | inactive | – | –
6 | COc1ccc(OC)c(-c2nnc3ccc(-c4ccc(OC)c(O[C@@H]5CCOC5)c4)nn23)c1 | inactive | inactive | inactive | inactive | –
7 | COc1cc2c(Oc3ccc(-c4cnc(Nc5ccc(F)cc5)n(C)c4=O)cc3F)ccnc2cc1OCCCN1CCOCC1 | inactive | inactive | inactive | inactive | –
8 | CN1CCN(c2cc(C(=O)Nc3ccc4c(c3)-c3c(c(C(N)=O)nn3-c3ccc(F)cc3)CC4)c(Cl)cn2)CC1 | inactive | inactive | – | – | –
9 | Cc1ccc(NC(=O)C2(c3ccc4c(c3)OC(F)(F)O4)CC2)nc1-c1cccc(C(=O)O)c1 | inactive | inactive and 14.1 µM (active) | inactive | – | –
10 | C=CC(=O)Nc1cc2c(Nc3ccc(F)c(Cl)c3)ncnc2cc1C#CC(C)(C)N1CCN(C)CC1 | inactive | inactive | – | – | –
11 | C#Cc1cccc(Nc2ncnc3cc(OC)c(OCCCCCCC(=O)NO)cc23)c1 | inactive | inactive | inactive | inactive | –
12 | C=CC(=O)Nc1cc2c(Nc3ccc(F)c(Cl)c3)ncnc2cc1OCCCN1CCOCC1 | inactive | inactive | – | – | –
13 | COc1cc2c(Nc3ccc(NC(=O)c4ccccc4)cc3)ncnc2cc1OCCCN1CCOCC1 | inactive | inactive | inactive | inactive | –
14 | COc1cccc(Nc2c(C(N)=O)cnc3c(C)cc(S(=O)(=O)c4cccc(C(=O)N(C)C)c4)cc23)c1 | inactive | inactive | inactive | – | –
15 | CCN(CC)CCCCNc1ncc2cc(-c3cc(OC)cc(OC)c3)c(NC(=O)NC(C)(C)C)nc2n1 | inactive | inactive | – | – | –
16 | CC(=O)OCC(=O)[C@@]1(O)[C@H](C)C[C@H]2[C@@H]3C=C(C)C4=Cc5c(cnn5-c5ccccc5)C[C@]4(C)[C@@H]3[C@@H](O)C[C@@]21C | inactive | inactive | – | – | –
17 | O=C(NCCCNc1nc(Nc2cccc(NC(=O)N3CCCC3)c2)ncc1I)c1cccs1 | inactive | inactive | – | – | –
18 | CC(=O)SC[C@@H](C)C(=O)N1CCC[C@H]1C(=O)N[C@@H](Cc1ccccc1)C(=O)O | inactive | inactive | – | – | –
19 | CCN1CCN(CC(=O)Nc2ccc(-c3cccc4c(=O)cc(N5CCOCC5)oc34)c3sc4ccccc4c23)CC1 | inactive | inactive | – | – | –
20 | O=C(Nc1ncc(-c2cc(C(F)F)nn2-c2c(Cl)cccc2Cl)s1)C1CC1 | inactive | inactive | inactive | inactive | –
21 | CC(C)CC(=O)Nc1n[nH]c2c1CN(C(=O)C1CCN(C)CC1)C2(C)C | inactive | inactive | inactive | inactive | –
22 | CCNC(=O)Nc1ccc2ncc(Nc3ccc(C)cc3)nc2n1 | inactive | inactive | inactive | – | –
23 | COc1ccc(CC2c3cc(OC)c(OC)cc3CC[N+]2(C)CCC(=O)OCCCCCOC(=O)CC[N+]2(C)CCc3cc(OC)c(OC)cc3C2Cc2ccc(OC)c(OC)c2)cc1OC (stereo unspecified) | inactive | inactive | – | – | –
24 | CN(C1CCc2c(c3ccccc3n2CC(=O)O)C1)S(=O)(=O)c1ccc(F)cc1 (stereo unspecified) | inactive | inactive | inactive | – | –
25 | C[C@]12CC[C@H](O)CC1=CCC1C2CC[C@]2(C)C(n3cnc4ccccc43)=CCC12 (stereo partly specified) | inactive | inactive | inactive | inactive | –
26 | O=C(CCCCCCC(=O)Nc1ccc([C@H]2O[C@@H](CSc3nc(-c4ccccc4)c(-c4ccccc4)o3)C[C@@H](c3ccc(CO)cc3)O2)cc1)NO | inactive | – | inactive | – | -22.8% [at 9.73 µM] (inactive)
27 | CC[C@H](CO)Nc1nc(NCc2ccccc2)c2ncn(C(C)C)c2n1 | inactive | inactive | – | – | –
28 | COC(=O)C1=C(C)NC(C)=C(C(=O)OCCN2CCN(C(c3ccccc3)c3ccccc3)CC2)C1c1cccc([N+](=O)[O-])c1 (stereo unspecified) | inactive | inactive | – | – | –
29 | CCOC(=O)C1=C(C)NC2=C(C(=O)CC(C)(C)C2)C1c1ccc(-c2ccccc2)cc1 (stereo unspecified) | inactive | inactive | inactive | inactive | –
